Measured values: PubChem BioAssay (NCI)
Compounds without any hit were thinned out: in the full panel of roughly 79,000, 15% have a hit. Activity calls are given as the source filed them. Rule as the data show it: active = growth inhibition above about 70%; inactive = the rest.

Legend:
[1] = NCI Yeast Anticancer Drug Screen. Data for the rad52 strain (AID 147);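 also: 0% = growth of vehicle-treated control cultures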; conditions: S. cerevisiae rad52 mutant growth inhibition, active compounds read high
Summary of the method: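 Measured: yeast growth inhibition. System: strain with a defined DNA damage repair alteration. Reference: vehicle-treated control cultures.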

[2] = NCI Yeast Anticancer Drug Screen. Data for the wt1 strain (AID 149);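 also: 0% = growth of vehicle-treated wt1 cultures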; conditions: S. cerevisiae wt1 strain (SPY 50644) growth inhibition, active compounds read high
Summary of the method: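 wt1 yeast, compound-treated; % growth inhibition vs vehicle control.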

[3] = NCI Yeast Anticancer Drug Screen. Data for the rad50EPP+ strain (AID 151);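 also: 0% = growth of vehicle-treated control cultures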; conditions: S. cerevisiae rad50 mutant strain, active compounds read high
Summary of the method: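 One strain with a rad50 alteration (rad50EPP+) was compound-treated, its growth then compared to that of vehicle controls.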

[4] = NCI Yeast Anticancer Drug Screen. Data for the mgt1 strain (AID 153); conditions: S. cerevisiae mgt1 mutant growth inhibition, active compounds read high
Summary of the method: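 After exposure of the mgt1 yeast mutant to compound, growth was measured and reported as inhibition compared with vehicle controls.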

[5] = NCI Yeast Anticancer Drug Screen. Data for the rad50 strain (AID 155);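 also: 0% = growth of vehicle-only cultures of the same strain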; conditions: S. cerevisiae rad50 strain growth inhibition, active compounds read high
Summary of the method: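 Genetically altered yeast (DNA repair pathway); compound treatment; growth inhibition vs vehicle ctrl.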

[6] = NCI Yeast Anticancer Drug Screen. Data for the mec2-1 strain (AID 157); conditions: S. cerevisiae mec2-1 strain, active compounds read high
Summary of the method: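 Test agents were screened against the mec2-1 yeast strain, with defined DNA repair or cell cycle alteration. Growth was scored as inhibition against vehicle-only controls.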

[7] = NCI Yeast Anticancer Drug Screen. Data for the rad14 strain (AID 159);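 also: 0% = growth of vehicle-treated control cultures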; conditions: S. cerevisiae rad14 strain growth inhibition, active compounds read high
Summary of the method: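 Test compounds were applied to a repair-deficient yeast strain. Its growth was then compared with that of cultures given vehicle alone, and inhibition was expressed relative to those controls.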

[8] = NCI Yeast Anticancer Drug Screen. Data for the sgs1 mgt1 strain (AID 161);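 also: 0% = growth of cultures given vehicle only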; conditions: S. cerevisiae sgs1 mgt1 strain, active compounds read high
Summary of the method: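 Test agents were incubated with a DNA-repair-mutant yeast strain. Growth was then read and compared against vehicle-treated controls.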

[9] = NCI Yeast Anticancer Drug Screen. Data for the CLN2oe strain (AID 163);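 also: 0% = growth of vehicle-only control cultures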; conditions: S. cerevisiae CLN2oe strain, active compounds read high
Summary of the method: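 Here, growth inhibition in a cell-cycle-altered yeast strain after compound exposure was quantified against vehicle control growth.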

[10] = NCI Yeast Anticancer Drug Screen. Data for the cln2 rad14 strain (AID 165);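 also: 0% = growth equal to vehicle treated cultures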; conditions: S. cerevisiae cln2 rad14 strain, active compounds read high
Summary of the method: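 Growth of compound-exposed yeast (cln2 rad14 genotype) measured and expressed as inhibition relative to vehicle.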

[11] = NCI Yeast Anticancer Drug Screen. Data for the bub3 strain (AID 167); conditions: S. cerevisiae bub3 mutant strain, active compounds read high
Summary of the method: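 Yeast carrying a defined mutation is treated with each compound, and growth is compared with that of vehicle-exposed cells to give inhibition.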

[12] = NCI Yeast Anticancer Drug Screen. Data for the wt2 strain (AID 169);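 also: 0% = growth of vehicle-treated yeast cultures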; conditions: S. cerevisiae wt2 strain growth inhibition, active compounds read high
Summary of the method: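 Genetically defined yeast strains from a DNA-repair/cell-cycle panel were used. Compound-exposed yeast growth was measured, and the inhibition was calculated relative to vehicle treatment.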

[13] = NCI Yeast Anticancer Drug Screen. Data for the sgs1 strain (AID 173);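 also: 0% = growth of vehicle-only control cultures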; conditions: S. cerevisiae sgs1 mutant, active compounds read high
Summary of the method: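 Relative growth inhibition, referenced to vehicle, was determined in a yeast strain with a defined alteration affecting DNA damage repair or cell cycle control after compound exposure.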

[14] = NCI Yeast Anticancer Drug Screen. Data for the mlh1 rad18 strain (AID 175); conditions: S. cerevisiae mlh1 rad18 strain growth inhibition, active compounds read high
Summary of the method: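 In this whole-cell yeast screen, a strain with altered DNA damage repair is challenged with compound, and its growth is measured against matched vehicle-treated controls.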

[15] = NCI Yeast Anticancer Drug Screen. Data for the rad18 strain (AID 177); conditions: S. cerevisiae rad18 mutant growth inhibition, active compounds read high
Summary of the method: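 Screen uses a yeast strain with a defined lesion in DNA damage repair; compound effect is read as loss of growth compared to untreated vehicle cultures.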

[16] = at 5.0 µM (retest, dose inferred, filed as 0.5)
[17] = at 50.0 µM (retest, dose inferred, filed as 5.0)

Measured: growth inhibition

CCCCN(CCC#N)c1ccc(/C=C/c2ccnc3ccccc23)cc1
inactive: [1]; at 1.2 µM -6% | [1]; at 3.7 µM -9% | [1]; at 11.0 µM -9% | [1]; at 33.0 µM 63% | [2]; at 1.2 µM -6% | [2]; at 3.7 µM -10% | [2]; at 11.0 µM -13% | [2]; at 33.0 µM 66% | [3]; at 1.2 µM -3% | [3]; at 3.7 µM 7% | [3]; at 11.0 µM 30% | [3]; at 33.0 µM 38% | [3]; at 100.0 µM 26% | [4]; at 1.2 µM -6% | [4]; at 3.7 µM -9% | [4]; at 11.0 µM 0% | [4]; at 33.0 µM 62% | [5]; at 1.2 µM -4% | [5]; at 3.7 µM -7% | [5]; [16] 36% | [5]; at 11.0 µM -6% | [5]; at 33.0 µM 46% | [5]; [17] 30% | [5]; at 50.0 µM -15.1% | [6]; at 1.2 µM -9% | [6]; at 3.7 µM -10% | [6]; [16] 4% | [6]; at 11.0 µM -9% | [6]; at 33.0 µM 45% | [6]; at 50.0 µM -6.1% | [7]; at 1.2 µM -8% | [7]; at 3.7 µM -10% | [7]; at 11.0 µM -5% | [7]; at 33.0 µM -1% | [7]; at 100.0 µM 56% | [8]; [16] -11% | [8]; at 50.0 µM 14.9% | [9]; at 1.2 µM -8% | [9]; at 3.7 µM -14% | [9]; at 11.0 µM -22% | [9]; at 33.0 µM -23% | [9]; at 100.0 µM 22% | [10]; [16] 2% | [10]; [17] 12% | [10]; at 50.0 µM -9.8% | [11]; at 1.2 µM -7% | [11]; at 3.7 µM -14% | [11]; [16] -7% | [11]; at 11.0 µM -13% | [11]; at 33.0 µM -3% | [11]; at 50.0 µM -8.45% | [11]; at 100.0 µM 53% | [12]; at 1.2 µM -9% | [12]; at 3.7 µM -12% | [12]; at 11.0 µM -1% | [12]; at 33.0 µM 69% | [13]; at 1.2 µM -4% | [13]; at 3.7 µM -5% | [13]; at 11.0 µM 17% | [14]; [16] 16% | [14]; at 50.0 µM 11.7% | [15]; at 1.2 µM -3% | [15]; at 3.7 µM -3% | [15]; at 11.0 µM 1% | [15]; at 33.0 µM 32%
active: [1]; at 100.0 µM 79% | [2]; at 100.0 µM 85% | [4]; at 100.0 µM 76% | [5]; at 100.0 µM 72% | [6]; [17] 80% | [6]; at 100.0 µM 80% | [8]; [17] 77% | [11]; [17] 73% | [12]; at 100.0 µM 83% | [13]; at 33.0 µM 73% | [13]; at 100.0 µM 84% | [14]; [17] 74% | [15]; at 100.0 µM 77%

CCCCCCCCCCCCCCN
active: [1]; at 100.0 µM 98% | [2]; at 100.0 µM 98% | [3]; at 100.0 µM 97% | [4]; at 100.0 µM 99% | [5]; [16] 100% | [5]; [17] 97% | [5]; at 50.0 µM 90.3% | [5]; at 100.0 µM 98% | [6]; [16] 100% | [6]; [17] 96% | [6]; at 50.0 µM 92.1% | [6]; at 100.0 µM 99% | [7]; at 100.0 µM 99% | [8]; [17] 99% | [8]; at 50.0 µM 90.8% | [9]; at 100.0 µM 98% | [10]; [17] 99% | [10]; at 50.0 µM 88.2% | [11]; [17] 99% | [11]; at 50.0 µM 90.7% | [11]; at 100.0 µM 98% | [12]; at 100.0 µM 99% | [13]; at 100.0 µM 98% | [14]; [16] 100% | [14]; [17] 97% | [14]; at 50.0 µM 91.2% | [15]; at 100.0 µM 98%
inactive: [1]; at 1.2 µM 8% | [1]; at 3.7 µM 1% | [1]; at 11.0 µM -3% | [1]; at 33.0 µM 23% | [2]; at 1.2 µM 4% | [2]; at 3.7 µM -5% | [2]; at 11.0 µM -1% | [2]; at 33.0 µM 6% | [3]; at 1.2 µM -9% | [3]; at 3.7 µM 18% | [3]; at 11.0 µM 32% | [3]; at 33.0 µM 64% | [4]; at 1.2 µM -2% | [4]; at 3.7 µM 1% | [4]; at 11.0 µM -5% | [4]; at 33.0 µM 52% | [5]; at 1.2 µM 11% | [5]; at 3.7 µM 17% | [5]; at 11.0 µM 11% | [5]; at 33.0 µM 52% | [6]; at 1.2 µM -10% | [6]; at 3.7 µM -5% | [6]; at 11.0 µM -9% | [6]; at 33.0 µM 38% | [7]; at 1.2 µM 20% | [7]; at 3.7 µM 20% | [7]; at 11.0 µM 14% | [7]; at 33.0 µM 15% | [8]; [16] -20% | [9]; at 1.2 µM 6% | [9]; at 3.7 µM 6% | [9]; at 11.0 µM -14% | [9]; at 33.0 µM 37% | [10]; [16] 24% | [11]; at 1.2 µM 25% | [11]; at 3.7 µM 7% | [11]; [16] 31% | [11]; at 11.0 µM 21% | [11]; at 33.0 µM 58% | [12]; at 1.2 µM 3% | [12]; at 3.7 µM -1% | [12]; at 11.0 µM 4% | [12]; at 33.0 µM 27% | [13]; at 1.2 µM 10% | [13]; at 3.7 µM 16% | [13]; at 11.0 µM 19% | [13]; at 33.0 µM 65% | [15]; at 1.2 µM -3% | [15]; at 3.7 µM 4% | [15]; at 11.0 µM 5% | [15]; at 33.0 µM 24%
